Assay results: PubChem BioAssay (NCI)
Compounds without any hit were thinned out: in the full panel of roughly 83,000, 20% have a hit.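 Cell lines were cultured in 96-well plates, exposed to a single compound concentration, and assessed for percent growth 48 hours later.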 Unmarked numbers belong to inactive results. Calls of active or inactive are those of the source. How the source made its calls: active means growth percent below 10; inactive means the rest.

Test system: MDA-MB-468 breast
Test: NCI-60 one-dose screen, 48 h (100 = growth as untreated, 0 = no growth, -100 = all killed)
Conditions: 10 µM unless noted

Question: `CC(=O)N1N=C(c2ccc(Nc3nc(Nc4ccc(F)cc4)nc(Nc4ccc(Cl)cc4)n3)cc2)CC1c1ccc(Cl)cc1` (stereo not drawn) was tested. Which growth did it give?
Answer: Its growth is 104%.

Question: Which growth does the source give for `Cc1cc(=O)oc2cc(Oc3nc(-c4cccs4)cn4c(-c5cccs5)cnc34)ccc12` here?
Answer: The growth was 54.7%.

Question: How did the growth turn out when `NS(=O)(=O)c1ccc(Nc2cc(-c3ccccc3)nc(SCC(=O)c3ccccc3)n2)cc1` was run?
Answer: Its growth is 99.3%.

Question: `CCN(CC)c1ccc(/C=N/NC(=O)c2ccc(Nc3ccnc(C(F)(F)F)c3)cc2)c(O)c1` was tested. Which growth did it give?
Answer: The growth was 8.37% (active).

Question: How did the growth turn out when `COc1cccc(-c2nc3sccn3c2-c2ccnc(NCCCNS(=O)(=O)c3ccc(C(F)(F)F)cc3)c2)c1` was run?
Answer: The growth was 42.5%.

Question: `C=C(C)C1CC(O)C2(C)CCCC3C2C1CC(C)C3(C)CC/C(C)=C/C(O)C1CCC(=O)c2c(OC)cc(OC)cc21` (stereo not drawn) was tested. Which growth did it give?
Answer: Its growth is 0.0686% (active).

Question: For `CC(=O)O[C@H]1CC[C@]2(C)C3=C(C(=O)C[C@H]2C1(C)C)[C@]1(C)CC[C@H]([C@H](C)CCC(=O)O)[C@@]1(C)CC3=O`, which growth is on record?
Answer: The growth was 113%.

Question: For `O=C1/C(=C/c2ccc([N+](=O)[O-])cc2)Oc2ccc(O)cc21`, which growth is on record?
Answer: The growth was -63.3% (active).

Question: Which growth does the source give for `Nc1nc(N)c2cc(Sc3ccc4ccccc4c3)ccc2n1` here?
Answer: Its growth is 10.2%.

Question: `Clc1ccc(-n2cnc3c(Cl)ncnc32)cc1Cl` was tested. Which growth did it give?
Answer: The growth was 48.3%.

Question: Which growth does the source give for `c1ccc2cc(Cn3c(-c4ccc5ccccc5c4)[n+](Cc4ccc5ccccc5c4)c4ccccc43)ccc2c1` here?
Answer: Its growth is -42.9% (active).

Question: With `O=c1cc(-c2cccnc2)oc2c1ccc1ccccc12` as the molecule, how does the growth read?
Answer: The growth was 65%.

Question: For `N=C1c2nc3n(c2C(=O)c2nc4n(c21)CCCCC4)CCCCC3`, which growth is on record?
Answer: The growth was 99.8%.
